Screening data as filed in PubChem.
HEK cytotox: Cytotoxic Profiling in HEK 293 Cell Line of Diverse Libraries Using Quantitative High-Throughput Screening; actives 6.6% (n = 94,000); Potency, µM (titrated, usually from 115 µM), without a hit: at the top dose activity change, negative = cytotoxicity, hits mostly inhibitors; AID 1345083, 2018; HEK 293 viability, ATP luminescence (CellTiter-Glo), 48-72 h; further: on the % scale 0 is the no-effect control and ±100 the full control effect; nearly all actives have a fitted effect of over 60% in size
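HEK 293 cells at 250 cells/well were exposed to compounds by pintool transfer for 48 or 72 hr at 37 degree Celsius, 5% CO2. Viability was read as ATP-coupled luminescence with CellTiter-Glo after 10 min at room temperature.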
hNpr1 antagonist: Natriuretic polypeptide receptor (hNpr1) antagonism - Primary qHTS; Atrial natriuretic peptide receptor 1 (Homo sapiens), P16066; HEK293 hNpr1 GloSensor cGMP, ANP-stimulated luminescence; Potency, µM (titrated, usually from 46.3 µM), for inactives: top-dose activity change, negative = inhibition, actives largely listed as inhibitors; actives 1.6% (n = 76,000); calls by dose curve; further: on the % scale 0 is the no-effect control and ±100 the full control effect; nearly all actives have a fitted effect of over 60% in size
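HEK293 cells stably expressing human Npr1 and cGMP GloSensor pGS-40F, loaded 2 h with 2% GloSensor reagent, given compound 30 min at room temperature. Luminescence read before and 20 min after 0.1 nM hNppA.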
NIH3T3 tox: Cytotoxic Profiling in NIH 3T3 Cell Line of Diverse Libraries Using Quantitative High-Throughput Screening. AID 1345082, 2018. Potency, µM (highest dose often 96.7 µM), without a hit: at the highest dose activity change, negative = cytotoxicity, most hits filed as inhibitors. NIH 3T3 viability, CellTiter-Glo ATP luminescence, 48-72 h. actives 4.3% (n = 94,000); further: on the % scale 0 is the no-effect control and ±100 the full control effect; nearly all actives have a fitted effect of over 55% in size
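Cells were seeded at 400 per well, treated with pin-transferred compound, and kept 48 or 72 hr at 37 °C before CellTiter-Glo addition and luminescence imaging of cellular ATP.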
FLuc inh-1: Firefly luciferase inhibition profiling of diverse chemical library using quantitative high-throughput screening; Luciferin 4-monooxygenase (Photinus pyralis), P08659; purified P. pyralis luciferase, luminescence, biochemical; Potency, µM (series often up to 115 µM), actives largely listed as inhibitors; actives 2.5% (n = 76,000); further: on the % scale 0 is the no-effect control and ±100 the full control effect; nearly all actives have a fitted effect of over 65% in size
Target sequence (P08659 whole entry, looked up): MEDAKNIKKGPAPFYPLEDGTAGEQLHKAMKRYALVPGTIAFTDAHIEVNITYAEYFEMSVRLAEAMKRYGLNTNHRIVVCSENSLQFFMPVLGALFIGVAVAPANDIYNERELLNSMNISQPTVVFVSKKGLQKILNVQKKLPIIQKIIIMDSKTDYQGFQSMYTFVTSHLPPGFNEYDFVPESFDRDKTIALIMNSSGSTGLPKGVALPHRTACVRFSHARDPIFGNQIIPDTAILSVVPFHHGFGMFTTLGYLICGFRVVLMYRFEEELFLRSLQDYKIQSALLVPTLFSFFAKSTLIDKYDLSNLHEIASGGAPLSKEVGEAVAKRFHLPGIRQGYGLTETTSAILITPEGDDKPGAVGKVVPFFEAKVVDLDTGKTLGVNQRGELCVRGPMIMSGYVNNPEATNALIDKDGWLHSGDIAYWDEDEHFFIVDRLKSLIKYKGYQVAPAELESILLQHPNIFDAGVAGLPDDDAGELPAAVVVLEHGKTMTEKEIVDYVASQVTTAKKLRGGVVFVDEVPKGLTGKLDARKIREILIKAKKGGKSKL
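Luminescence read by CCD imaging after purified firefly luciferase (10nM final) was added to substrate buffer holding 10uM D-luciferin and 10uM ATP, pH 7.5, pre-dosed with compound.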
FLuc SDR no ATP: Firefly luciferase (FLuc-C-HiBiT) SDR gain of signal screen - without ATP | shares compounds with FLuc inh-1 | Purified FLuc-C-HiBiT, Nano-Glo HiBiT luminescence, no ATP | Potency, µM (series often up to 32.7 µM), for inactives: top-dose activation (signal gain), actives largely listed as activators | actives 7.8% (n = 1,300); further: nearly all actives have a fitted effect of over 55% in size
FLuc SDR ATP: Firefly luciferase (FLuc-C-HiBiT) SDR gain of signal screen - plus ATP; shares compounds with FLuc inh-1; purified FLuc-C-HiBiT + ATP, HiBiT complementation luminescence; Potency, µM (series often up to 32.7 µM), for the others: top-dose activation (gain of signal), usual class: activators; actives 8.7% (n = 1,300);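 further: signal reports ligand binding via conformational change of the enzyme rather than luciferase catalysis; % of control where 0% means no effect; nearly all actives have a fitted effect of over 55% in size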
FLuc inh-2: Firefly luciferase (FLuc-C-HiBiT) enzymatic inhibition screen - Functional assay; Potency, µM (doses to about 32.7 µM), for inactives: top-dose activity change, negative = inhibition, hits mostly inhibitors; shares compounds with FLuc inh-1; actives 42% (n = 1,300); purified FLuc-C-HiBiT enzyme, luciferin luminescence; further: on the % scale 0 is the no-effect control and ±100 the full control effect; nearly all actives have a fitted effect of over 70% in size
* = called active by the depositor; i = inactive; ? = inconclusive; · = no result given; [ ] = remark or other dose. The list is not random: actives were taken first. Their share in the collection is about 11%. Unless noted, the call rests on the fitted dose curve; in most records, active means well fitted curve in the direction sought with a large enough effect; inconclusive means small, poorly fitted or top-dose-only effect, or another doubt; inactive means no such curve, though single readings can be large; an effect the other way counts as inactive or inconclusive. Potency means the concentration at half of the fitted maximal effect.

SMILES	HEK cytotox	hNpr1 antagonist	NIH3T3 tox	FLuc inh-1	FLuc SDR no ATP	FLuc SDR ATP	FLuc inh-2
CCOC(=O)C1(Cc2ccccc2F)CCCN(C(=O)c2ccc3c(c2)OCCO3)C1 (centres undefined)	?	1%	?	?	·	·	·
C[C@@H]1C(=O)O[C@H]2[C@H]1CC[C@@]1(C)Cc3sc(NCc4ccccc4)nc3[C@@H](C)[C@H]21	?	?	?	3.5µM*	?	17%[49.3 µM]	7.2µM*
Cc1ccc(CCNC(=O)C2CCN(C(=O)c3cc4c(=O)[nH]c(C)cn4n3)CC2)cc1	0%	-15%	-7%	i	·	·	·
Cc1ccccc1CN1CC[C@H](c2nc3ccccc3s2)C1	71µM*	-26%[70.6 µM]	?	7.9µM*	12%[49.3 µM]	10%[49.3 µM]	?
CC(C)(C)CN1CCNc2cc(Nc3cccnc3)ncc2C1	-39%[172 µM]	-1%[70.6 µM]	?	1.6µM*	?	?	6.4µM*
O=C(Nc1ccccc1)N1CC(Oc2ccc(-c3nc(-c4ccccc4)no3)cc2)C1	?	-22%	-3%	1.3µM*	17%	14%	?
O=C(C1CCCN1C(=O)C1CC1)N1CCC(c2nc3ccncc3[nH]2)CC1 (centres undefined)	4%	·	-11%	·	·	·	·
CN(CCc1ccccn1)c1ccc(-c2nc(COc3ccccc3)no2)cn1	35µM*	?	?	8.9µM*	13%	15%	?
O=C(c1ccccc1)N1CCCC1C(=O)N1CCCC1c1nc2ccncc2[nH]1 (centres undefined)	-3%	·	-27%	·	·	·	·
CN(C)C(=O)C1CCCN1c1nccc(Nc2ccccc2F)n1 (centres undefined)	-22%[172 µM]	·	-14%[138 µM]	·	·	·	·
O=C(CNC(=O)c1ccc(-c2cnc3ccccc3c2)cc1)NC1CCCCC1	i	·	-18%	·	·	·	·
O=C(CCCc1ccccc1)N1CCC(Cc2nc(-c3ccncc3)n[nH]2)CC1	?	?	?	i	·	·	·
O=C(Nc1ccc2ncnc(N3CCCCC3)c2c1)c1ccc(F)cc1F	?	-15%	?	i	·	·	·
COc1ccc(-c2cnc(Nc3cccc(N[S+](C)(=O)[O-])c3)c3c2CCO3)cn1	89µM*	0%[70.6 µM]	?	14µM*	16%[49.3 µM]	12%[49.3 µM]	?
COc1ccc(-c2nc3cc(F)ccc3s2)cc1OC	·	·	·	·	20%[3.62 µM]	14%[3.62 µM]	?
CC(C)Oc1ccc(C(=O)Nc2nnc3n2CCS3)cc1	·	·	·	·	28%	?	?
C[C@@H]1C(=O)O[C@H]2[C@H]1CC[C@@]1(C)Cc3sc(NC(=O)c4ccncc4)nc3[C@@H](C)[C@H]21	56µM*	?	?	0.5µM*	?	?	0.57µM*
COc1ccccc1-c1nnc([C@H]2CCN(Cc3cccnc3)C2)o1	-5%[172 µM]	-11%[70.6 µM]	i	i	·	·	·
COc1ccc(-c2nc3ccccc3s2)cc1NC(=O)COc1cccc(C)c1	·	·	·	·	15%	8%	-13%
Fc1cc(Nc2ncc(-c3ccccc3)c3c2OCC3)cc(N2CCOCC2)c1	?	1%[70.6 µM]	?	i	·	·	·
COc1ccc(-c2cc3c(=O)n(CCNC(=O)Cc4cccs4)ccn3n2)cc1	?	-19%	?	8.9µM*	?	?	?
COc1ccc(OCC2CN(Cc3cccs3)[S+](=O)([O-])c3cnccc3O2)cc1 (centres undefined)	?	·	-26%[46.1 µM]	·	·	·	·
O=C(NCc1ccco1)Nc1cccc(-c2ccc(N3CCCC3)nn2)c1	?	-22%	?	7.1µM*	?	?	?
O=C1CCCCC(Cc2ccccc2)(C(=O)N2CCN(c3ccccn3)CC2)N1 (centres undefined)	?	·	-30%	·	·	·	·
Cc1ccc(-c2cc(C(=O)NCCCc3ccccc3)c3cnn(C)c3n2)cc1	-11%	·	-5%	·	·	·	·
SMILES	HEK cytotox	hNpr1 antagonist	NIH3T3 tox	FLuc inh-1	FLuc SDR no ATP	FLuc SDR ATP	FLuc inh-2
CC(=O)Nc1cccc(-c2ccc3ncn(Cc4ccccn4)c(=O)c3n2)c1	?	-6%[70.6 µM]	-30%[138 µM]	i	·	·	·
Cc1ccc(-n2ncc3c(NC4CCCCC4)ncnc32)cc1C	·	·	·	·	27%	?	1.8µM*
O=C(NC1CCCN(c2cc(-c3ccc(Cl)cc3)[nH]n2)C1)c1ccc2ncccc2c1 (centres undefined)	?	?	?	1.8µM*	10%	8%	5µM*
CC1(c2cccnc2)N(CC2CC2)C(=O)OC12CCN(C(=O)c1ccccc1)CC2 (centres undefined)	-2%[172 µM]	-8%[70.6 µM]	?	i	·	·	·
CCc1ccccc1NC(=O)c1nnn(-c2ccc(F)cc2)c1C	·	·	·	·	30%	19%	?
COc1cccc(-c2noc(COC(=O)C3=CN(Cc4ccccc4)S(=O)(=O)N=C3C)n2)c1	?	-24%	-21%	?	·	·	·
